The values that follow come from PubChem BioAssay AID624111 (Johns Hopkins Ion Channel Center, 2012).

Hit rate of the full screen: of about 4,000 compounds, about 60 (2%) were called active.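 How the source made its calls: active means duplicate-averaged calcium fluorescence ratio at least three times the standard deviation of buffer wells, a nonspecific response in parental cells; inactive means the rest.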 Many of the other results were omitted from the sample, so actives are more common in it than they were.

A short description of the test: nonspecific calcium signal in parental HEK293, confirmation, counter-screen for MrgX1 antagonist project, parental HEK293 cells, Fluo-4 calcium flux (AID 624111). The note with it: parental HEK293, Fluo-4 calcium fluorescence, FDSS; at 10 µM. In general terms: The purpose of a counterscreen is to sort out artefacts and off-target activity.
Turning to `O=C(Cc1nc2ccccc2[nH]c1=O)c1ccc(Cl)cc1`, the fluorescence ratio F(max-min)/F0 result was “inactive”.
In the case of `Cc1ccc2cc(/C=N/Nc3ccc(C(=O)O)cc3)c(Cl)nc2c1` it was “inactive”; in that of `CCOc1ccc(C(=O)NC2CCN(S(=O)(=O)CC)CC2)cc1`, “inactive”.
For the compound `O=C(CSc1ncccn1)NC(=O)NCc1ccccc1`, the fluorescence ratio F(max-min)/F0 entry was “inactive”.
Take `Fc1cccc(Cl)c1COc1ccc(-c2nnco2)cc1`: the fluorescence ratio F(max-min)/F0 entry was “inactive”.
In the case of `Cc1ccnc(NC(=O)C(C)N2C(=O)c3ccccc3C2=O)c1` (stereo not given) it was “inactive”.
Take `C(=N\n1cnnc1)/c1cccnc1`: the fluorescence ratio F(max-min)/F0 result was “inactive”.
With `c1ccc(-c2[nH]ncc2-c2nc3ccccc3[nH]2)cc1`, the fluorescence ratio F(max-min)/F0 entry was “inactive”.
On to `Nc1cc(OC(=O)c2ccccc2Br)nn1S(=O)(=O)c1ccccc1`, for which the fluorescence ratio F(max-min)/F0 entry was “inactive”.
`Cc1ccnc(-n2sc3ccccc3c2=O)n1`: the fluorescence ratio F(max-min)/F0 entry is “inactive”.
With `CCCCC(=O)NNC(=S)NC(=O)C(c1ccccc1)c1ccccc1` the entry was “inactive”; with `CCOC1CCCCC1NS(=O)(=O)c1ccc(Cl)cc1` (stereo not given), “inactive”; with `O=C(Nc1nc2c(F)cc(F)cc2s1)C1COc2ccccc2O1` (stereo not given), “inactive”.
As for `OCCn1c(-c2ccccc2)csc1=Nc1ccccc1`, the fluorescence ratio F(max-min)/F0 result is “inactive”.
As for `CCC1CCCCN1CCNC(=O)c1[nH]c(C)c(C(C)=O)c1C` (stereo not given), the fluorescence ratio F(max-min)/F0 entry is “inactive”.
Consider `CCSc1nsc(NC(=O)Nc2cccc(C(C)=O)c2)n1`, for which the fluorescence ratio F(max-min)/F0 entry is “inactive”.
In the case of `FC(F)(F)c1cc(-c2cccs2)nc(NCc2ccco2)n1` it was “inactive”; in that of `COC(=O)c1ccc(COC(=O)C2CCN(S(=O)(=O)c3c(Cl)cccc3Cl)CC2)o1`, “inactive”.
In the case of `O=C(Nc1nnc(-c2ccccc2)o1)c1cc(-c2cccs2)nc2ccccc12`, the fluorescence ratio F(max-min)/F0 result was “inactive”.
For the compound `O=C(Nc1ccccc1Cl)N1CCN(c2ccc3nncn3n2)CC1`, the fluorescence ratio F(max-min)/F0 result was “inactive”.
